In PubChem BioAssay (NCI) one finds growth inhibition data, which are given here for ten compounds.

About 79,000 compounds went through this panel and 15% of them were active in at least one assay; those are over-represented in the sample as a whole. A number with no mark means an inactive call. Calls of active or inactive are those of the source. Cut-off read from the data, not from the text of the source: active = growth inhibition above about 70%; inactive = the rest.

Experiment [1] is described as follows: NCI Yeast Anticancer Drug Screen. Data for the rad50 strain (AID 155).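 Note: 0% = growth of vehicle-only cultures of the same strain.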 Particulars: S. cerevisiae rad50 strain growth inhibition, active compounds read high. The gist of the method: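 Relative growth inhibition (compound vs vehicle) was measured in yeast with a defined repair-gene alteration.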
Experiment [2] is described as follows: NCI Yeast Anticancer Drug Screen. Data for the mec2-1 strain (AID 157). Particulars: S. cerevisiae mec2-1 strain, active compounds read high. The gist of the method: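 Readout is yeast growth inhibition, normalised to vehicle-treated controls, in the mec2-1 strain exposed to compound.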
Experiment [3] can be described thus: NCI Yeast Anticancer Drug Screen. Data for the sgs1 mgt1 strain (AID 161).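 Note: 0% = growth of cultures given vehicle only.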 The following applies: S. cerevisiae sgs1 mgt1 strain, active compounds read high. The gist of the method:
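Percent growth inhibition was derived by comparing compound-exposed mutant yeast with vehicle-exposed cultures. The strain carries alterations in DNA damage repair.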

Experiment [4] can be described thus: NCI Yeast Anticancer Drug Screen. Data for the cln2 rad14 strain (AID 165).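 Note: 0% = growth equal to vehicle treated cultures.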 The following applies: S. cerevisiae cln2 rad14 strain, active compounds read high. Put shortly:
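Relative to vehicle controls, growth inhibition of compound-treated cln2 rad14 yeast was recorded.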

Experiment [5] in a line: NCI Yeast Anticancer Drug Screen. Data for the bub3 strain (AID 167). Particulars: S. cerevisiae bub3 mutant strain, active compounds read high. The gist of the method: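 Screening used yeast with an engineered genetic alteration affecting cell cycle control. Compound-exposed cultures were compared with vehicle cultures, and reduced growth was taken as inhibition.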
The nature of experiment [6]: NCI Yeast Anticancer Drug Screen. Data for the mlh1 rad18 strain (AID 175). The following applies: S. cerevisiae mlh1 rad18 strain growth inhibition, active compounds read high. The gist of the method: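 Test agents were incubated with a yeast strain of defined genotype (DNA damage repair defect). Inhibition of growth was derived by comparison with vehicle-exposed cultures.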

Where [7] appears, read: at 5.0 µM (retest, dose inferred, filed as 0.5).
[8] abbreviates: at 50.0 µM (retest, dose inferred, filed as 5.0).

For `NSc1ccccn1`, the growth inhibition in experiment [1] (setting [7]) is 7%; in experiment [1] (setting [8]) it was 74% (active); in experiment [1] (at 50.0 µM) it was 90.4% (active); in experiment [2] (setting [7]), 9%; in experiment [2] (setting [8]), 93% (active); in experiment [2] (at 50.0 µM), 93.5% (active). The growth inhibition was 11% in experiment [3] (setting [7]); 79% (active) in experiment [3] (setting [8]); 97.8% (active) in experiment [3] (at 50.0 µM); 29% in experiment [4] (setting [7]); 84% (active) in experiment [4] (setting [8]); 89.7% (active) in experiment [4] (at 50.0 µM). In addition, the growth inhibition is 3% in experiment [5] (setting [7]); 92% (active) in experiment [5] (setting [8]); 99% (active) in experiment [5] (at 50.0 µM); 4% in experiment [6] (setting [7]); 85% (active) in experiment [6] (setting [8]); 96.7% (active) in experiment [6] (at 50.0 µM).
In the case of `CC(=O)OC1=Cc2ccccc2C(c2ccccc2)c2ccccc21` (stereo not given), the growth inhibition in experiment [1] (setting [7]) was -10%; in experiment [1] (setting [8]), 29%; in experiment [1] (at 50.0 µM), 14.3%; in experiment [2] (setting [7]) it was -3%; in experiment [2] (setting [8]), 31%; in experiment [2] (at 50.0 µM) it was 9.55%. In addition, the growth inhibition is 2% in experiment [3] (setting [7]); 18% in experiment [3] (setting [8]); 16.5% in experiment [3] (at 50.0 µM); 20% in experiment [4] (setting [7]); 37% in experiment [4] (setting [8]); 10.7% in experiment [4] (at 50.0 µM). Besides, the growth inhibition in experiment [5] (setting [7]) is 8%; in experiment [5] (setting [8]) it was 20%; in experiment [5] (at 50.0 µM) it was 14.3%; in experiment [6] (setting [7]) it was 11%; in experiment [6] (setting [8]) it was 53%; in experiment [6] (at 50.0 µM), 18.3%.
Take `Nc1cc(S(=O)(=O)O)cc2cc(S(=O)(=O)O)c(N=Nc3ccccc3)c(O)c12`: the growth inhibition was 0% in experiment [1] (setting [7]); -1% in experiment [1] (setting [8]); 99.3% (active) in experiment [1] (at 50.0 µM); -2% in experiment [2] (setting [7]); 5% in experiment [2] (setting [8]); 99.2% (active) in experiment [2] (at 50.0 µM). Further, the growth inhibition was 0% in experiment [3] (setting [7]); 0% in experiment [3] (setting [8]); 99.3% (active) in experiment [3] (at 50.0 µM); 12% in experiment [4] (setting [7]); 3% in experiment [4] (setting [8]); 96.5% (active) in experiment [4] (at 50.0 µM). Besides, the growth inhibition is -36% in experiment [5] (setting [7]); 10% in experiment [5] (setting [8]); 99% (active) in experiment [5] (at 50.0 µM); 0% in experiment [6] (setting [7]); 1% in experiment [6] (setting [8]); 98.7% (active) in experiment [6] (at 50.0 µM).
On to `COc1ccc2c(c1)C(=O)C[C@@H]1[C@](C)(C#N)CCC[C@]21C`, for which the growth inhibition in experiment [1] (setting [7]) is 3%; in experiment [1] (setting [8]) it was 31%; in experiment [1] (at 50.0 µM), 47.1%; in experiment [2] (setting [7]) it was 3%; in experiment [2] (setting [8]), 2%; in experiment [2] (at 50.0 µM) it was -4.95%. Further, the growth inhibition in experiment [3] (setting [7]) is 3%; in experiment [3] (setting [8]) it was 19%; in experiment [3] (at 50.0 µM), 33.4%; in experiment [4] (setting [7]) it was 5%; in experiment [4] (setting [8]), 10%; in experiment [4] (at 50.0 µM), -2.7%. Further, the growth inhibition in experiment [5] (setting [7]) was 5%; in experiment [5] (setting [8]), 34%; in experiment [5] (at 50.0 µM), 69.8%; in experiment [6] (setting [7]), 7%; in experiment [6] (setting [8]) it was 13%; in experiment [6] (at 50.0 µM), 47.7%.
For the compound `OC(C/C=N/Nc1ccccc1)(C(F)(F)Cl)C(F)(F)Cl`, the growth inhibition is -13% in experiment [1] (setting [7]); 97% (active) in experiment [1] (setting [8]); 89.2% (active) in experiment [1] (at 50.0 µM); -11% in experiment [2] (setting [7]); 99% (active) in experiment [2] (setting [8]); 90.9% (active) in experiment [2] (at 50.0 µM). Besides, the growth inhibition in experiment [3] (setting [7]) is -10%; in experiment [3] (setting [8]), 98% (active); in experiment [3] (at 50.0 µM), 91.7% (active); in experiment [4] (setting [7]) it was 2%; in experiment [4] (setting [8]), 98% (active); in experiment [4] (at 50.0 µM), 89.5% (active). In addition, the growth inhibition in experiment [5] (setting [7]) is 5%; in experiment [5] (setting [8]), 98% (active); in experiment [5] (at 50.0 µM), 91.8% (active); in experiment [6] (setting [7]), -18%; in experiment [6] (setting [8]), 98% (active); in experiment [6] (at 50.0 µM) it was 89.6% (active).
In the case of `Nc1cc(Cl)ccc1C(=O)O`, the growth inhibition is 34% in experiment [1] (setting [7]); 78% (active) in experiment [1] (setting [8]); 81.2% (active) in experiment [1] (at 50.0 µM); 7% in experiment [2] (setting [7]); 32% in experiment [2] (setting [8]); 91.7% (active) in experiment [2] (at 50.0 µM). Also, the growth inhibition in experiment [3] (setting [7]) is 14%; in experiment [3] (setting [8]) it was 39%; in experiment [3] (at 50.0 µM), 49.8%; in experiment [4] (setting [7]), -2%; in experiment [4] (setting [8]), 30%; in experiment [4] (at 50.0 µM) it was 42.7%. Also, the growth inhibition was 3% in experiment [5] (setting [7]); 50% in experiment [5] (setting [8]); 96.4% (active) in experiment [5] (at 50.0 µM); 21% in experiment [6] (setting [7]); 59% in experiment [6] (setting [8]); 50.2% in experiment [6] (at 50.0 µM).
As for `C/C(=N\O)c1ccc2c3c(ccc([N+](=O)[O-])c13)CC2`, the growth inhibition in experiment [1] (setting [7]) is -2%; in experiment [1] (setting [8]), 9%; in experiment [1] (at 50.0 µM), 13.2%; in experiment [2] (setting [7]), -9%; in experiment [2] (setting [8]), 7%; in experiment [2] (at 50.0 µM), 29.2%. For the same compound, the growth inhibition is -9% in experiment [3] (setting [7]); -2% in experiment [3] (setting [8]); -6.4% in experiment [3] (at 50.0 µM); 0% in experiment [4] (setting [7]); -5% in experiment [4] (setting [8]); 34.9% in experiment [4] (at 50.0 µM). The growth inhibition in experiment [5] (setting [7]) was 0%; in experiment [5] (setting [8]), 7%; in experiment [5] (at 50.0 µM), 85.2% (active); in experiment [6] (setting [7]), 8%; in experiment [6] (setting [8]) it was 30%; in experiment [6] (at 50.0 µM) it was 88.5% (active).
As to `CCCCCOC(=O)C1C(=O)CC(c2ccccc2)C1c1ccccc1` (stereo not given), the growth inhibition in experiment [1] (setting [7]) is 1%; in experiment [1] (setting [8]) it was 79% (active); in experiment [1] (at 50.0 µM), 92.2% (active); in experiment [2] (setting [7]) it was -1%; in experiment [2] (setting [8]) it was 63%; in experiment [2] (at 50.0 µM), 16.6%. The growth inhibition was -4% in experiment [3] (setting [7]); 67% in experiment [3] (setting [8]); 56.1% in experiment [3] (at 50.0 µM); 0% in experiment [4] (setting [7]); 76% (active) in experiment [4] (setting [8]); 63.9% in experiment [4] (at 50.0 µM). Also, the growth inhibition in experiment [5] (setting [7]) was -5%; in experiment [5] (setting [8]) it was 72% (active); in experiment [5] (at 50.0 µM), 45.5%; in experiment [6] (setting [7]), 0%; in experiment [6] (setting [8]) it was 85% (active); in experiment [6] (at 50.0 µM) it was 68.6%.
With `BrCc1ccccc1C[P+](c1ccccc1)(c1ccccc1)c1ccccc1`, the growth inhibition is 55% in experiment [1] (setting [7]); 98% (active) in experiment [1] (setting [8]); 89.5% (active) in experiment [1] (at 50.0 µM); 52% in experiment [2] (setting [7]); 99% (active) in experiment [2] (setting [8]); 90.7% (active) in experiment [2] (at 50.0 µM). For the same compound, the growth inhibition was 54% in experiment [3] (setting [7]); 99% (active) in experiment [3] (setting [8]); 85.5% (active) in experiment [3] (at 50.0 µM); 25% in experiment [4] (setting [7]); 97% (active) in experiment [4] (setting [8]); 82.3% (active) in experiment [4] (at 50.0 µM). The growth inhibition in experiment [5] (setting [7]) was 47%; in experiment [5] (setting [8]), 98% (active); in experiment [5] (at 50.0 µM), 89.7% (active); in experiment [6] (setting [7]), 69%; in experiment [6] (setting [8]) it was 98% (active); in experiment [6] (at 50.0 µM) it was 88.2% (active).
On to `CC(C)(C)CC(C)(C)N[P+](NC(C)(C)CC(C)(C)C)(NC(C)(C)CC(C)(C)C)NC(C)(C)CC(C)(C)C`, for which the growth inhibition in experiment [1] (setting [7]) was 89% (active); in experiment [1] (setting [8]), 98% (active); in experiment [1] (at 50.0 µM), 83.2% (active); in experiment [2] (setting [7]) it was 97% (active); in experiment [2] (setting [8]), 99% (active); in experiment [2] (at 50.0 µM) it was 88.3% (active). Besides, the growth inhibition in experiment [3] (setting [7]) was 81% (active); in experiment [3] (setting [8]), 99% (active); in experiment [3] (at 50.0 µM), 91.5% (active); in experiment [4] (setting [7]), 84% (active); in experiment [4] (setting [8]), 99% (active); in experiment [4] (at 50.0 µM), 90.7% (active). Further, the growth inhibition was 96% (active) in experiment [5] (setting [7]); 99% (active) in experiment [5] (setting [8]); 90.5% (active) in experiment [5] (at 50.0 µM); 94% (active) in experiment [6] (setting [7]); 98% (active) in experiment [6] (setting [8]); 90.7% (active) in experiment [6] (at 50.0 µM).
